# Laboratory results reported in paper PMC7862700, “An all-to-all approach to the identification of sequence-specific readers for epigenetic DNA modifications on cytosine”.
# Tests used:
# Experiment in all cases: DAPPL (digital affinity profiling via proximity ligation, sequencing); 10 mM Tris-HCl pH 7.5, 50 mM NaCl, 1 mM DTT, 4% glycerol, room temperature, 30 min; GST-TFs on glutathione beads, 16-mer random dsDNA library, 0.1% formaldehyde crosslink after washing; high values mean tight binding
# FLI1 = molecular target: T1, FLI1 (Homo sapiens, UniProt Q01543 1-452); conditions: protein: recombinant; tags: N-terminal GST; dsDNA, one strand shown
# T1 sequence: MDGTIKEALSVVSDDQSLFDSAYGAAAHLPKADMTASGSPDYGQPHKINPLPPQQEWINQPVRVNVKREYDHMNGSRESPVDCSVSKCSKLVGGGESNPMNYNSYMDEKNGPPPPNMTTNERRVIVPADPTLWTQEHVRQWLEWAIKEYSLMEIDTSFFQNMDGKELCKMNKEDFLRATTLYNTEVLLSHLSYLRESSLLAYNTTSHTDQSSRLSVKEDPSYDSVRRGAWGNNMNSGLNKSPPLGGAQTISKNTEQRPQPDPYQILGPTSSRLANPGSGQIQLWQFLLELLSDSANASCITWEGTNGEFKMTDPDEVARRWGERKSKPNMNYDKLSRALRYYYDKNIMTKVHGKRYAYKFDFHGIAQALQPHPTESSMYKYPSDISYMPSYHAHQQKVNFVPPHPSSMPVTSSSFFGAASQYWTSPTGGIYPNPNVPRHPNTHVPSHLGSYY
# In short: (§1)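 Each value of binding signal is a hexamer's read frequency for a factor divided by the same hexamer's frequency in the tag-only sample. Barcoded, bead-captured GST fusions of human transcription factors made in yeast were pooled with that sample and incubated with 200 nmole of a random double-stranded 16-mer DNA library in Tris/NaCl/DTT/glycerol buffer at room temperature for 30 min. Washing, 0.1% formaldehyde crosslinking, proximity ligation, PCR and Illumina NextSeq500 sequencing followed.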
# ELK1 = molecular target: T2, ELK1 (Homo sapiens, UniProt P19419 1-428); conditions: protein: recombinant; tags: N-terminal GST; dsDNA, one strand shown
# T2 sequence: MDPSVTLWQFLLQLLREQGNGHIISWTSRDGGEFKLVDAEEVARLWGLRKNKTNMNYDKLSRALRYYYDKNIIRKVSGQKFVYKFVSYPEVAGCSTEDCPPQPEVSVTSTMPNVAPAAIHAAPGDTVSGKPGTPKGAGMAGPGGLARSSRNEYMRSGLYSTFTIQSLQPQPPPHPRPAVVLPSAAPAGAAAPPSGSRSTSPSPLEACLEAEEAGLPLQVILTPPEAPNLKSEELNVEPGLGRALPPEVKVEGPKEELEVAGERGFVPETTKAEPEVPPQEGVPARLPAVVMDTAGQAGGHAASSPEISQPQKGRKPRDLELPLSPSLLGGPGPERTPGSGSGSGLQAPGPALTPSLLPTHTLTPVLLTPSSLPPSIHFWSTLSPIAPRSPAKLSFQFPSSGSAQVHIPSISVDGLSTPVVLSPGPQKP
# In short: as §1
# GABPA = molecular target: T3, GABPA (Homo sapiens, UniProt Q06546 1-454); conditions: protein: recombinant; tags: N-terminal GST; dsDNA, one strand shown
# T3 sequence: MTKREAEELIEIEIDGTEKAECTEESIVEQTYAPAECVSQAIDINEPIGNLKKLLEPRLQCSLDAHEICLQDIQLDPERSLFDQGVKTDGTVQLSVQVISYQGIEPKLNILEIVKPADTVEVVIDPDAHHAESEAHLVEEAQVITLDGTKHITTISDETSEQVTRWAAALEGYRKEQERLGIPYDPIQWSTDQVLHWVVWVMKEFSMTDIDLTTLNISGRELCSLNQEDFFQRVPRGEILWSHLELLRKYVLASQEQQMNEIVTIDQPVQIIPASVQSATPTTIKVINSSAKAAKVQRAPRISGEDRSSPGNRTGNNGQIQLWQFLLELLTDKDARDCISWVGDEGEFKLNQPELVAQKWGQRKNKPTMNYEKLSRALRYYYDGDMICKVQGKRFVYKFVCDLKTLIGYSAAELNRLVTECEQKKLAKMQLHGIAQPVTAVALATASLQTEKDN
# In short: as §1
# ERG = molecular target: T4, ERG (Homo sapiens, UniProt P11308 1-479); conditions: protein: recombinant; tags: N-terminal GST; dsDNA, one strand shown
# T4 sequence: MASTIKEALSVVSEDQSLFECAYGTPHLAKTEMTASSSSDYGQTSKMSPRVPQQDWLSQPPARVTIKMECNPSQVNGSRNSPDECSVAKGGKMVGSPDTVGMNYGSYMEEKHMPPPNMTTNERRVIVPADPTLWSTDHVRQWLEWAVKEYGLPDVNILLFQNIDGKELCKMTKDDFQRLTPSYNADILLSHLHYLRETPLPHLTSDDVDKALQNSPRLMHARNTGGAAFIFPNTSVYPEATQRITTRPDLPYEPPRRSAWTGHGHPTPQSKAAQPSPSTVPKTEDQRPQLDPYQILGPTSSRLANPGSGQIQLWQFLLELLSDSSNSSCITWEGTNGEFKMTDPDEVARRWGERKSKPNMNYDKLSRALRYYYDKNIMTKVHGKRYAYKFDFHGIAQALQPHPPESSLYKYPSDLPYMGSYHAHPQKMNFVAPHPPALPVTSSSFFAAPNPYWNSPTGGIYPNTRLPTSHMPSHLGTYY
# In short: as §1
# ELF1 = ELF1 (Homo sapiens, UniProt P32519 1-619); conditions: protein: recombinant; tags: N-terminal GST; dsDNA, one strand shown
# Chain of ELF1 (P32519 whole entry): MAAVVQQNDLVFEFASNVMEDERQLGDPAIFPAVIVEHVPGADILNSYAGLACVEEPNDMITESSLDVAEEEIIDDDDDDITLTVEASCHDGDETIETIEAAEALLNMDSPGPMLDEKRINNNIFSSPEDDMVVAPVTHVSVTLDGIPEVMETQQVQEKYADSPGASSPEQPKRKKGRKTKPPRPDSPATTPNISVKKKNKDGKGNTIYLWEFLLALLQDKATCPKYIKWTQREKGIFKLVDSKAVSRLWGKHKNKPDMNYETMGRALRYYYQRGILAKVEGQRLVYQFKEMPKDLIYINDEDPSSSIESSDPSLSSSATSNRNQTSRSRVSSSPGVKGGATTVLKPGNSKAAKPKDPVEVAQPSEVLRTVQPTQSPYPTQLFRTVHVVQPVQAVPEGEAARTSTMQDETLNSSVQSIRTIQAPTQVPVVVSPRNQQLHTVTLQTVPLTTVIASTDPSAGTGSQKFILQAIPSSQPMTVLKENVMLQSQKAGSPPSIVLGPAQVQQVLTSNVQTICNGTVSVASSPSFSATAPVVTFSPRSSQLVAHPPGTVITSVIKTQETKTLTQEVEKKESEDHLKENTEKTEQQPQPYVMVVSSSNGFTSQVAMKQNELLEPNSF
# In short: as §1
# EHF = molecular target: T5, EHF (Homo sapiens, UniProt Q9NZC4 1-300); conditions: protein: recombinant; tags: N-terminal GST; dsDNA, one strand shown
# T5 sequence: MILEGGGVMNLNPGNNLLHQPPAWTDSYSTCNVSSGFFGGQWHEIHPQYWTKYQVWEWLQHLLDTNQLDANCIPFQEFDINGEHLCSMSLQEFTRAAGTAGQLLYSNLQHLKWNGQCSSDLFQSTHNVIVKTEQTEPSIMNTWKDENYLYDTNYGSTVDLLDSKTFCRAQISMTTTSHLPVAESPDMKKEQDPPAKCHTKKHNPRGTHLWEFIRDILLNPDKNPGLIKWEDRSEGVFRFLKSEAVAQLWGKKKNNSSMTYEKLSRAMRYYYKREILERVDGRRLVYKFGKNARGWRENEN
# In short: as §1
# SPI1 = SPI1 (Homo sapiens, UniProt P17947 1-270); conditions: protein: recombinant; tags: N-terminal GST; dsDNA, one strand shown
# In short: as §1
# SPIB = SPIB (Homo sapiens, UniProt Q01892 1-262); conditions: protein: recombinant; tags: N-terminal GST; dsDNA, one strand shown
# Chain of SPIB (Q01892 whole entry): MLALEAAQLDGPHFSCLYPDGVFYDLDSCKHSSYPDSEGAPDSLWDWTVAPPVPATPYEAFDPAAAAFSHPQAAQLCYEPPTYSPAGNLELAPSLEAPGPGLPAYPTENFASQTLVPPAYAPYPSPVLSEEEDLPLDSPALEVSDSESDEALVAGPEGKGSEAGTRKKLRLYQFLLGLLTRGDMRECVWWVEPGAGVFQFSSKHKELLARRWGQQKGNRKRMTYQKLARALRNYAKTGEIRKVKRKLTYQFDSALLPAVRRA
# In short: as §1
# ELK3 = molecular target: T6, ELK3 (Homo sapiens, UniProt P41970 1-407); conditions: protein: recombinant; tags: N-terminal GST; dsDNA, one strand shown
# T6 sequence: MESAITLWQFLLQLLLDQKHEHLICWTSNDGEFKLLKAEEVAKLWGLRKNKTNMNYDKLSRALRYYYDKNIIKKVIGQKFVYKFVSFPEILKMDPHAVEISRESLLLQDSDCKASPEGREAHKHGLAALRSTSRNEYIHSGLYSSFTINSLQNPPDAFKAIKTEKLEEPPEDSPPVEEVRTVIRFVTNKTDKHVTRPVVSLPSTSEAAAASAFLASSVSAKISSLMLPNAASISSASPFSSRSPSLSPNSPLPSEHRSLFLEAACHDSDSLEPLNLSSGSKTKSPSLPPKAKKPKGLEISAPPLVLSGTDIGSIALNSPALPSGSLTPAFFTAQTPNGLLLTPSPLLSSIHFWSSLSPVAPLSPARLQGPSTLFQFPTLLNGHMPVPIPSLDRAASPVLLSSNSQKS
# In short: as §1
# FEV = molecular target: T7, FEV (Homo sapiens, UniProt Q99581 1-238); conditions: protein: recombinant; tags: N-terminal GST; dsDNA, one strand shown
# T7 sequence: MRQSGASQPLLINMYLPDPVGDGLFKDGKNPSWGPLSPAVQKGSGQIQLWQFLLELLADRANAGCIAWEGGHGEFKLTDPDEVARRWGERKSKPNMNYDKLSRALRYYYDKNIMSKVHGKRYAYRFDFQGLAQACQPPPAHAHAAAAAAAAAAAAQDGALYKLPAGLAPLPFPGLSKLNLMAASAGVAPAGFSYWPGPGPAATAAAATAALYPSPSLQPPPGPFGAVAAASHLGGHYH
# In short: as §1
# ETV5 = ETV5 (Homo sapiens, UniProt P41161 1-510); conditions: protein: recombinant; tags: N-terminal GST; dsDNA, one strand shown
# Chain of ETV5 (P41161 whole entry): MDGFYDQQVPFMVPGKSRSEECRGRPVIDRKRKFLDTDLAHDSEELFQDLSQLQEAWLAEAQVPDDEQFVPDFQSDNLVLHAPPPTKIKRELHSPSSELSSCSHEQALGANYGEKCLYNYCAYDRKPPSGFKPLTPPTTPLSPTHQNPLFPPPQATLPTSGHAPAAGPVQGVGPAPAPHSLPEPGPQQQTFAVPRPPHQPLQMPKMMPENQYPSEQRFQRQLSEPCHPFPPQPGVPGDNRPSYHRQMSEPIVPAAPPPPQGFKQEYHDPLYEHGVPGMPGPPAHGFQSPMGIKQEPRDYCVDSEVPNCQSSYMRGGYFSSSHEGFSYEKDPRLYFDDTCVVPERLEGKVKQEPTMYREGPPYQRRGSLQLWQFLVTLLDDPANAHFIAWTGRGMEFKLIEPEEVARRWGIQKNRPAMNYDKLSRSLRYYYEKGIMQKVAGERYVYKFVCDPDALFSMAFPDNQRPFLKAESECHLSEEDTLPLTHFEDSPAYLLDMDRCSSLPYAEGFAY
# In short: as §1
# HSF1 = HSF1 (Homo sapiens, UniProt Q00613 1-529); conditions: protein: recombinant; tags: N-terminal GST; chain copies: 3; dsDNA, one strand shown
# Chain of HSF1 (Q00613 whole entry): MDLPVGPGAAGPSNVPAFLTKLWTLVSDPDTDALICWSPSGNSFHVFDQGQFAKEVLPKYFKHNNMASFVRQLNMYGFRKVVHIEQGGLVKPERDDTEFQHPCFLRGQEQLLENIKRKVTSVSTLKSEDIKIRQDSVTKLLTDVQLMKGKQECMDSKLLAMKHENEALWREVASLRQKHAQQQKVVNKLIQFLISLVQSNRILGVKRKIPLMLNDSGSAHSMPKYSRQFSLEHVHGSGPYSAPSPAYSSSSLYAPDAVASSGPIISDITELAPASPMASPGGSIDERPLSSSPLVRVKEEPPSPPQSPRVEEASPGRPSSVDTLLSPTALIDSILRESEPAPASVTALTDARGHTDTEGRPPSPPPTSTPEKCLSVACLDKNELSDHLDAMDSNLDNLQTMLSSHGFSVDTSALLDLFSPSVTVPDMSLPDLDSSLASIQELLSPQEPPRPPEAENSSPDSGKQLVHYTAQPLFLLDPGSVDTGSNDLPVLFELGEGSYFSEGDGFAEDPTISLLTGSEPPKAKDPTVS
# In short: as §1
# SPIC = molecular target: T8, SPIC (Homo sapiens, UniProt Q8N5J4 1-248); conditions: protein: recombinant; tags: N-terminal GST; dsDNA, one strand shown
# T8 sequence: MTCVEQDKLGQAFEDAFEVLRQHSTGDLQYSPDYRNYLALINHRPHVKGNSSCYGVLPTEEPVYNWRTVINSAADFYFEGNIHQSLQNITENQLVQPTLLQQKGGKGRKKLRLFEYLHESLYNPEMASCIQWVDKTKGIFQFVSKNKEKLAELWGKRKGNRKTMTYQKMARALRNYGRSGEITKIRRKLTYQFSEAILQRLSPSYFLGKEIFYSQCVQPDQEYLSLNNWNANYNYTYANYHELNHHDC
# In short: as §1
# ELF4 = ELF4 (Homo sapiens, UniProt Q99607 1-663); conditions: protein: recombinant; tags: N-terminal GST; dsDNA, one strand shown
# Chain of ELF4 (Q99607 whole entry): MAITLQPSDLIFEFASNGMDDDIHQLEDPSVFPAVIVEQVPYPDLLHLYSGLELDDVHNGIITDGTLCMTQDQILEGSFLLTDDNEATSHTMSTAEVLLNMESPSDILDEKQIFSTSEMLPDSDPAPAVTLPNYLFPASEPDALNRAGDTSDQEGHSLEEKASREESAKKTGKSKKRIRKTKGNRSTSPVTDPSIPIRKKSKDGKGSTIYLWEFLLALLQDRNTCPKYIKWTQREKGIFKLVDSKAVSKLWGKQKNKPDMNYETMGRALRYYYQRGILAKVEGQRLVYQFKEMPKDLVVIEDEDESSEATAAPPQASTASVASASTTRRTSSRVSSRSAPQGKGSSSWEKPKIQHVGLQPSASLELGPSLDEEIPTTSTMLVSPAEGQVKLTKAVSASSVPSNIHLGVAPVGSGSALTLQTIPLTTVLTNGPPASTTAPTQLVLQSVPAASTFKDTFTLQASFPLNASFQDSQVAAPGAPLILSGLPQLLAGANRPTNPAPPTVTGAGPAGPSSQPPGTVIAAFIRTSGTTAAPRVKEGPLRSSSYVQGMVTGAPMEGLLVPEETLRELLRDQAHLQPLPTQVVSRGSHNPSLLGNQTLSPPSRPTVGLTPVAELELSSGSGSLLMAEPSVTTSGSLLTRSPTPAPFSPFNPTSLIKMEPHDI
# In short: as §1
# ELK4 = molecular target: T9, ELK4 (Homo sapiens, UniProt P28324-2 1-405); conditions: protein: recombinant; tags: N-terminal GST; dsDNA, one strand shown
# T9 sequence: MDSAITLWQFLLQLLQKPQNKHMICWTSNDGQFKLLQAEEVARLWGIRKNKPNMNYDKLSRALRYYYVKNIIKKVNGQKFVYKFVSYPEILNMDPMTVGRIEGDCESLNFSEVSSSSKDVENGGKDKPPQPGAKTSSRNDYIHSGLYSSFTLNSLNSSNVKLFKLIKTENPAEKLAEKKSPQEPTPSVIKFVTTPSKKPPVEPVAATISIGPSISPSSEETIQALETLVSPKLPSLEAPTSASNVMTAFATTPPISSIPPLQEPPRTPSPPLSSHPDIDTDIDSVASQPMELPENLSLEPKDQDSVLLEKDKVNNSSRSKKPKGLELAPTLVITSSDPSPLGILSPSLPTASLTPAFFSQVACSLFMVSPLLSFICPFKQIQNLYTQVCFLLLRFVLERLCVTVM
# In short: as §1
# ETV2 = molecular target: T10, ETV2 (Homo sapiens, UniProt O00321 1-342); conditions: protein: recombinant; tags: N-terminal GST; dsDNA, one strand shown
# T10 sequence: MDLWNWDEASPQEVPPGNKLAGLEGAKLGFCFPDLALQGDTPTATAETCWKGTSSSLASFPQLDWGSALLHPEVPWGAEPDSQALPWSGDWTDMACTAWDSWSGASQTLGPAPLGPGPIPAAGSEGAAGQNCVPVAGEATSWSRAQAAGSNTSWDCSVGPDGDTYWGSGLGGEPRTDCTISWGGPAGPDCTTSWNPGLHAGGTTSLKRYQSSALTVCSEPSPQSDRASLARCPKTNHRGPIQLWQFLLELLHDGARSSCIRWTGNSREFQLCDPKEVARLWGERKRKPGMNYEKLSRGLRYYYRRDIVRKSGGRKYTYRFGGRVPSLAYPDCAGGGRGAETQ
# In short: as §1
# ELF3 = molecular target: T11, ELF3 (Homo sapiens, UniProt P78545 1-371); conditions: protein: recombinant; tags: N-terminal GST; dsDNA, one strand shown
# T11 sequence: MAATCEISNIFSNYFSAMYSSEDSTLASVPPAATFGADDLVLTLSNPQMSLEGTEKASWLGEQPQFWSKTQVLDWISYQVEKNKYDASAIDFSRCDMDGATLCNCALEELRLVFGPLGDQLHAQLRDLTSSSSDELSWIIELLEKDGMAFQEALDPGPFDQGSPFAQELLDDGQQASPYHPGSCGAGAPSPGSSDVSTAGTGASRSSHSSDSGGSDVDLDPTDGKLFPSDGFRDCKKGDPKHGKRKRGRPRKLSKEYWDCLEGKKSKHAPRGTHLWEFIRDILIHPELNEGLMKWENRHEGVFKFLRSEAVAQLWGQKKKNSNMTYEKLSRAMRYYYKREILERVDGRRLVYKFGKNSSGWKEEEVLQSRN
# In short: as §1
# CRX = CRX (Homo sapiens, UniProt O43186 1-299); conditions: protein: recombinant; tags: N-terminal GST; dsDNA, one strand shown
# Chain of CRX (O43186 whole entry): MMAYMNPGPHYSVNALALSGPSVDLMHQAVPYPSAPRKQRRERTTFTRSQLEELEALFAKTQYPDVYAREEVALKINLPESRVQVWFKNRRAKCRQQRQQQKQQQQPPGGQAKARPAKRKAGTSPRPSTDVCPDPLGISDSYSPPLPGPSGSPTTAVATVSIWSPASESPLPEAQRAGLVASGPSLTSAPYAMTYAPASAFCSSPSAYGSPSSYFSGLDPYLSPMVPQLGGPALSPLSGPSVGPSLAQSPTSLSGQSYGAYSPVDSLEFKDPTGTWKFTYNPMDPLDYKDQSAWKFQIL
# In short: as §1
# ETV1 = ETV1 (Homo sapiens, UniProt P50549 1-477); conditions: protein: recombinant; tags: N-terminal GST; dsDNA, one strand shown
# Chain of ETV1 (P50549 whole entry): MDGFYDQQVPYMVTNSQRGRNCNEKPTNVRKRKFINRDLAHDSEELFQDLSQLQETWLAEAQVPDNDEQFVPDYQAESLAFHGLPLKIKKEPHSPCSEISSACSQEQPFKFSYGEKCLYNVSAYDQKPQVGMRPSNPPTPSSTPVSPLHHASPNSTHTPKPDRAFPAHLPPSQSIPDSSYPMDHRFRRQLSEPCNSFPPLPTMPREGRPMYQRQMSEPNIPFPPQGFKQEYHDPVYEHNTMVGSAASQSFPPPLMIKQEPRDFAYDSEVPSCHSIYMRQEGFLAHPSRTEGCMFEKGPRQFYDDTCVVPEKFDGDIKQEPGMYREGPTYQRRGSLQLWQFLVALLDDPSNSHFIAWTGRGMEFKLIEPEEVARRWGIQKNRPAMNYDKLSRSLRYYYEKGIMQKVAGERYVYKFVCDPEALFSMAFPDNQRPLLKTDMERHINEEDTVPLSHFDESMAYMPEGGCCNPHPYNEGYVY
# In short: as §1
sequence,measurement,setting,value
TCTAGC,binding signal,FLI1,"1.31 fold enrichment (6-mer frequency, TF over GST control)"
same,binding signal,ELK1,"1.34 fold enrichment (6-mer frequency, TF over GST control)"
same,binding signal,GABPA,"1.24 fold enrichment (6-mer frequency, TF over GST control)"
same,binding signal,ERG,"1.32 fold enrichment (6-mer frequency, TF over GST control)"
same,binding signal,ELF1,"1.35 fold enrichment (6-mer frequency, TF over GST control)"
same,binding signal,EHF,"1.38 fold enrichment (6-mer frequency, TF over GST control)"
same,binding signal,SPI1,"1.21 fold enrichment (6-mer frequency, TF over GST control)"
same,binding signal,SPIB,"1.19 fold enrichment (6-mer frequency, TF over GST control)"
same,binding signal,ELK3,"1.44 fold enrichment (6-mer frequency, TF over GST control)"
same,binding signal,FEV,"1.25 fold enrichment (6-mer frequency, TF over GST control)"
same,binding signal,ETV5,"1.27 fold enrichment (6-mer frequency, TF over GST control)"
same,binding signal,HSF1,"2.63 fold enrichment (6-mer frequency, TF over GST control)"
same,binding signal,SPIC,"1.16 fold enrichment (6-mer frequency, TF over GST control)"
same,binding signal,ELF4,"1.26 fold enrichment (6-mer frequency, TF over GST control)"
same,binding signal,ELK4,"1.39 fold enrichment (6-mer frequency, TF over GST control)"
same,binding signal,ETV2,"1.19 fold enrichment (6-mer frequency, TF over GST control)"
same,binding signal,ELF3,"1.32 fold enrichment (6-mer frequency, TF over GST control)"
same,binding signal,CRX,"1.7 fold enrichment (6-mer frequency, TF over GST control)"
same,binding signal,ETV1,"1.21 fold enrichment (6-mer frequency, TF over GST control)"
